High-throughput results as filed in PubChem.
Compounds with a hit are over-represented: about 5.9% of the library has one in this group of screens.
PRMT1 inh: PRMT1 methyltransferase inhibitors, primary screen, biochemical, fluorescence polarization; Protein arginine N-methyltransferase 1 (Homo sapiens), Q99873; recombinant PRMT1, activity-based probe fluorescence polarization; inhibition, % at 2.79 µM; 370,000 tested, 1.3% active;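 active = inhibition above about 21% made by adding two undisclosed values, limit read from the data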
Target sequence (Q99873 whole entry, looked up): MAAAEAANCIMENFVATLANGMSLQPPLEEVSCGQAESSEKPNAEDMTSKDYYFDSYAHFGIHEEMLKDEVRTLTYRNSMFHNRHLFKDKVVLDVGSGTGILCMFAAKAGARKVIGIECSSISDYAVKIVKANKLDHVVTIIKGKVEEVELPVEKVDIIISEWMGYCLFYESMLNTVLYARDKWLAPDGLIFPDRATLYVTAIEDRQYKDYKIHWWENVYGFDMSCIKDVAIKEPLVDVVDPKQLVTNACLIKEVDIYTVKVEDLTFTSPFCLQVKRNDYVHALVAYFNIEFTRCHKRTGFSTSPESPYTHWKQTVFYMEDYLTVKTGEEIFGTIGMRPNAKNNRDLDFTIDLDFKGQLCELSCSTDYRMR
ALR H2O2 inh: inhibitors of human ALR sulfhydryl oxidase, primary screen, biochemical, H2O2 detection, HRP-luminol luminescence, single point | 290,000 tested, 3.8% active | purified ALR, DTT oxidation | AID 485317, 2010 | inhibition, % (no concentration beside the values);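 active = mean replicate inhibition above about 79%, with every replicate also reaching it, limit read from the data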
Rtt109 Vps75: inhibitors of C. albicans Rtt109/Vps75 HAT, primary screen, biochemical, ThioGlo CoA-SH fluorescence, plate reader. purified Rtt109/Vps75, 4 h. inhibition, % at 34.9 µM. 330,000 tested, 0.16% active. AID 540336, 2011. Histone acetyltransferase RTT109 (Candida albicans (strain SC5314 / ATCC MYA-2876)), …;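 active = inhibition of at least 50% in every replicate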
LANA-H2A inh: blockers of LANA interaction with H2A/H2B – biochemical, FP readout, HTS, primary screen; Protein LANA1 (Human herpesvirus 8 type P (isolate GK18)), Q9QR71; cell-free LANA-H2A/H2B peptide, fluorescence polarization; inhibition, % (test concentration not listed); 320,000 tested, 0.6% active; AID 2629, 2010; in the data active = inhibition mostly above about 10%, no sharp cut-off; inactive = mostly below about 6.7%
rCAG RNA binder: binders of r(CAG) RNA repeats, primary screen, biochemical, fluorescence; r(CAG) RNA repeat, TO-PRO-1 dye displacement fluorescence; inhibition, % at 3 µM; 370,000 tested, 1.3% active;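 active = inhibition above the plate cutoff, the mean of all test compounds on that plate plus 3 SD, cut at about 35% in these data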;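 also: 0% = DMSO alone and 100% = 100 µM mitoxantrone as full dye displacement; higher means more dye released from RNA so lower well fluorescence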
ABHD5 PLIN5 PPI: ABHD5-PLIN5 interaction inhibitors, primary screen, cell lysate, split luciferase complementation, luminescence; Split G. princeps luciferase complementation, 4 h; inhibition, % at 4 µM; AID 602281, 2012; Perilipin-5 (Homo sapiens) + 1-acylglycerol-3-phosphate O-acyltransferase ABHD5 (Homo …; 360,000 tested, 0.78% active;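 active = inhibition above the mean inhibition across every tested compound plus 3 SD, cut at about 22% in these data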;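 also: 0% = DMSO only wells and the 100% control is not disclosed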
* hit, by the source's call.

Screening Nc1ccc(N=Nc2ccc(N)cc2)cc1 returned PRMT1 inh 3, ALR H2O2 inh 98*, Rtt109 Vps75 0, LANA-H2A inh -11, rCAG RNA binder -7 and ABHD5 PLIN5 PPI 4.
Screening O=C1Nc2ccccc2N=C(c2ccccc2)c2ccccc21 returned PRMT1 inh -4, ALR H2O2 inh 83*, LANA-H2A inh -6, rCAG RNA binder 0 and ABHD5 PLIN5 PPI -2.
COc1ccc(C(=O)NC(=S)NNC(=O)CNC(=O)C2CCCCC2)cc1 was read as PRMT1 inh 8, ALR H2O2 inh 99*, Rtt109 Vps75 -7, LANA-H2A inh -1, rCAG RNA binder 4 and ABHD5 PLIN5 PPI -4.
c1ccc(-c2ccccc2OCCCN2CCCCCC2)cc1 was read as PRMT1 inh -3, ALR H2O2 inh -7, Rtt109 Vps75 11, LANA-H2A inh 84*, rCAG RNA binder 3 and ABHD5 PLIN5 PPI 10.
CN(CCO)c1cccc2c1S(=O)(=O)N(Cc1cn(Cc3ccc(F)cc3)nn1)Cc1ccccc1O2 was read as PRMT1 inh 0 and rCAG RNA binder -1.
For COc1ccccc1N/C=C/c1onc(C)c1[N+](=O)[O-] the results were PRMT1 inh -3, ALR H2O2 inh 20, Rtt109 Vps75 -8, LANA-H2A inh 1, rCAG RNA binder 2 and ABHD5 PLIN5 PPI 5.
`Clc1nc(-c2cccnc2)nc2scc(-c3ccccc3)c12` gave PRMT1 inh -2, ALR H2O2 inh 97*, Rtt109 Vps75 21, LANA-H2A inh 0, rCAG RNA binder 2 and ABHD5 PLIN5 PPI 7.
CC(=O)c1cccc(S(=O)(=O)Nc2cccc(S(=O)(=O)NC3=NCCC3)c2)c1 was read as PRMT1 inh 0, ALR H2O2 inh -1, Rtt109 Vps75 14, LANA-H2A inh 0, rCAG RNA binder 0 and ABHD5 PLIN5 PPI 1.
`c1ccc(CNc2c3ccccc3nc3ccccc23)cc1` gave PRMT1 inh 1, ALR H2O2 inh -9, Rtt109 Vps75 -19, LANA-H2A inh -2, rCAG RNA binder 8 and ABHD5 PLIN5 PPI 7.
`CCc1nc2c(OCc3ccc(Cl)cc3Cl)cccn2c1N(C)C(=O)c1ccccc1F` gave PRMT1 inh 3, rCAG RNA binder 3 and ABHD5 PLIN5 PPI 7.
Cc1ccccc1NC(=O)N(C)[C@H]1C[C@H]2c3[nH]c4c(-c5ccc6c(c5)OCO6)cccc4c3CCN2C(=O)[C@H]1[C@H](C)O was read as PRMT1 inh -9 and rCAG RNA binder 5.
`CCOc1ccc(Cc2n[nH]c(=S)n2N)cc1` gave PRMT1 inh -2, ALR H2O2 inh 96*, Rtt109 Vps75 -14, LANA-H2A inh 2, rCAG RNA binder 0 and ABHD5 PLIN5 PPI -1.
Screening FC(F)(F)C1=CC(c2ccc(Cl)cc2)=NCCN1 returned PRMT1 inh -1, ALR H2O2 inh 99*, Rtt109 Vps75 6, LANA-H2A inh 0, rCAG RNA binder -4 and ABHD5 PLIN5 PPI 1.
COc1ccc(/C=C/C(=O)OCC(=O)c2ccccc2F)cc1 was read as PRMT1 inh 0, ALR H2O2 inh -10, Rtt109 Vps75 0, LANA-H2A inh 1, rCAG RNA binder 1 and ABHD5 PLIN5 PPI 7.
`CSCCC(NS(=O)(=O)c1ccc2ccccc2c1)C(=O)O` (centres undefined) gave PRMT1 inh -1, ALR H2O2 inh -8, Rtt109 Vps75 0, LANA-H2A inh 28*, rCAG RNA binder 4 and ABHD5 PLIN5 PPI 5.
Screening CCOC(=O)c1c(C)n(C)c2cc(Br)c(OC)cc12 returned PRMT1 inh 0, ALR H2O2 inh -4, Rtt109 Vps75 -16, LANA-H2A inh -3, rCAG RNA binder -2 and ABHD5 PLIN5 PPI -4.
